The values that follow come from ChEMBL document CHEMBL3988442, “University of Dundee, Small-Polar-MMV Screening Library” (2021).

The target of assay [1] is T1, Aspartate--tRNA(Asp/Asn) ligase (Mycobacterium tuberculosis (strain ATCC 25618 / H37Rv)) (UniProt P9WFW3). Note: in the data most compounds retested in dose-response had high values.
T1 sequence (whole entry): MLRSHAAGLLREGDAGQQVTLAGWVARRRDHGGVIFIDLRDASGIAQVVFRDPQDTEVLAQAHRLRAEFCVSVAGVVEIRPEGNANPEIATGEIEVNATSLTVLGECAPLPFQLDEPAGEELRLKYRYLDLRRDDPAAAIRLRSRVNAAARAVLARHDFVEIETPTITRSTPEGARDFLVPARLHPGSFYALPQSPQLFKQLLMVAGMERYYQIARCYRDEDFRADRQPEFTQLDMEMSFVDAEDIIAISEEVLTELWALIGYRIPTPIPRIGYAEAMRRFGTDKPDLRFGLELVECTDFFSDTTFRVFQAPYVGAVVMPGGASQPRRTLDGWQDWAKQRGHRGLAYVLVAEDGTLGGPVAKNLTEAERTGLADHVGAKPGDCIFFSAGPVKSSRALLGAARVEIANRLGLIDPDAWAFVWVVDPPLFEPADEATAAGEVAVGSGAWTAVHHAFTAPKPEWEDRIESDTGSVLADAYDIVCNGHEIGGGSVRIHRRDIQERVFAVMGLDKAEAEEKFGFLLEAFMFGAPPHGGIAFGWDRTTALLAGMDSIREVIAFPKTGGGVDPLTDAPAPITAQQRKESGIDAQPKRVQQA
The experiment in a line: Assay for Asp RNA synthetase-1 from Mycobacterium tuberculosis. Further details: scale not given: direction of the effect not stated beside the values. In kind it is functional. The conditions noted are these: 30 µM.

For assay [2], the target named is Shiga toxin 2 (Escherichia coli O157:H7) (UniProt P09385+P09386). The experiment in a line: E. coli 0.157:H7 Shiga Toxin SOP - stx2 screening assay. The class given is functional. The conditions noted are these: 30 µM. Further details: scale not given: direction of the effect not stated beside the values.

Take `CC(C)COCC1CN(Cc2ccc3c(c2)OCO3)Cc2ncn(C)c21` (centres undefined): the Percent Effect in assay [1] is 2.63%; in assay [2], -19.1%.
For `O=C(Nc1cccnc1)N1CCC(n2ccc(C(F)(F)F)n2)CC1`, the Percent Effect in assay [1] was -4.08%; in assay [2], -16.7%.
For `Nc1nc(C2CCN(C(=O)c3cncs3)CC2)cs1`, the Percent Effect in assay [1] is -0.134%; in assay [2], -3.12%.
Regarding `CC(C)(CO)NC(=O)C1CCC(=O)N(Cc2ccc(Cl)cc2)C1` (centres undefined), the Percent Effect in assay [1] is -3.12%; in assay [2], 0.664%.
Turning to `Cc1ccc(C(N)c2cccc(S(C)(=O)=O)c2)cc1` (centres undefined), the Percent Effect in assay [1] is -0.691%; in assay [2], -0.145%.
In the case of `CCOc1ncccc1NC(=O)c1cc(C)c(C)s1`, the Percent Effect was -2.03% in assay [1] and 3.75% in assay [2].
For `O=C(NCC(O)c1ccccc1Cl)c1cccc(-n2cnnn2)c1` (centres undefined), in that order: 7.85% and 2.65%.
For `CC(=O)N1CCC(c2ccnc(Nc3cncnc3)n2)C1` (centres undefined), in that order: -0.956% and -11.8%.
Turning to `COc1ccc2cc(C(=O)N3CCCCC3Cn3cccn3)[nH]c2c1` (centres undefined), the Percent Effect was -2.15% in assay [1] and 16.3% in assay [2].
The corresponding values for `c1ccc(-n2ccnc2)c(CNCC2CNc3ccnn3C2)c1` (centres undefined) are -5.71% and -13.1%.
Turning to `CCc1nc(C2CCCN2C(=O)c2ccc3c(c2)nc(C)n3C)no1` (centres undefined), the Percent Effect in assay [1] was -0.367%; in assay [2] it was 2.43%.
For `CN(C(=O)c1cccc2[nH]ncc12)C1CCN(c2ccccn2)CC1`, in that order: 4.76% and 24.8%.
With `Cc1cc(CN(C)C(=O)NCc2cccc(N3CCCC3=O)c2)no1`, the Percent Effect in assay [1] was -2.4%; in assay [2], -15%.
With `CCn1cc2c(n1)C(COC)CN(Cc1ccccn1)C2` (centres undefined), the Percent Effect in assay [1] was 7.76%; in assay [2] it was -16.8%.
For the compound `O=C(Cn1ccc2sccc2c1=O)NCc1ccc2c(c1)OCO2`, the Percent Effect in assay [1] was 0.0437%; in assay [2] it was -8.21%.
Consider `O=C(CC1CCCC1)N1CCCC(c2n[nH]c3nccnc23)C1` (centres undefined), for which the Percent Effect in assay [1] was -1.74%; in assay [2], 19.5%.
As to `CN(c1ccc(C(=O)NCCCN2CCOCC2)c(Cl)c1)S(C)(=O)=O`, the Percent Effect in assay [1] was -4.13%; in assay [2], -32.5%.
Turning to `CCCn1nccc1C(=O)N1CCCN(CCCc2ccccc2)CC1`, the results for the Percent Effect in assay [1] and in assay [2] were -3.6% and -14.4%, respectively.
Turning to `Cc1cc(C)c(CNC(=O)N2CCCC2c2cccn2C)c(=O)[nH]1` (centres undefined), the Percent Effect in assay [1] is -3.71%; in assay [2], -31.2%.
The corresponding values for `Cc1nc(C)n(CC2CCCN2Cc2nc(-c3cccs3)no2)n1` (centres undefined) are -2.77% and 29.7%.
Turning to `COc1ccccc1OCC(=O)Nc1ncccc1OC(F)F`, the figures for the Percent Effect in assay [1] and in assay [2] were 3.04% and -12%, respectively.
The corresponding values for `O=C(c1cccc(=O)[nH]1)N(Cc1ccsc1)CC1CCCO1` (centres undefined) are 0.0781% and -11.1%.
Turning to `Cc1cnn(CC2CCCN2c2nn3cc(C)nc3s2)c1` (centres undefined), the Percent Effect in assay [1] was -9.79%; in assay [2] it was -13.5%.
For `CCOc1ncccc1NC(=O)c1sccc1C`, the Percent Effect is -0.501% in assay [1] and -11.1% in assay [2].
Regarding `CC(C)n1ccnc1CN1CCCN(C(=O)c2nccnc2N)CC1`, the Percent Effect in assay [1] was -6.9%; in assay [2], -13.7%.
In the case of `Cn1nc(C2CCCN(C(=O)Cc3ccsc3)C2)c2nccnc21` (centres undefined), the Percent Effect is -0.402% in assay [1] and 7.06% in assay [2].
Consider `CCc1nnsc1C(=O)N1CCOC(c2nc(C)n[nH]2)C1` (centres undefined), for which the Percent Effect is -2.08% in assay [1] and -18.3% in assay [2].
In the case of `Cc1nc(-c2ccc(Cl)s2)sc1C(=O)NCCS(N)(=O)=O`, the Percent Effect in assay [1] is -0.408%; in assay [2], -17.2%.
With `O=C(c1ccccn1)N1Cc2nccn2CC(COc2cccnc2)C1` (centres undefined), the Percent Effect in assay [1] was 3.15%; in assay [2], -14.8%.
For `Cc1cc(CC(=O)NCc2ccnc(OCC(F)(F)F)c2)no1`, in that order: -6.06% and 21%.
Consider `Cc1ccc(-c2nc(CN3CCCC3Cn3cc(C)cn3)no2)cc1` (centres undefined), for which the Percent Effect in assay [1] was 1.48%; in assay [2], -24.5%.
For the compound `Cc1ccc(-c2nnc(SCC(=O)O)n2-c2ccc(C)cc2)cc1`, the Percent Effect in assay [1] is 0.544%; in assay [2], -4.96%.
With `O=C(NCc1cc[nH]n1)NCC(c1ccccc1Cl)N1CCCC1` (centres undefined), the Percent Effect is 5.68% in assay [1] and 4.8% in assay [2].
On to `Cc1cc(NC(=O)NCc2ccccn2)n(C)n1`, for which the values for the Percent Effect in assay [1] and in assay [2] were 3.94% and -40.7%, respectively.
For `O=C(c1ccccn1)N1C[C@@H]2CC[C@H](C1)N(C(=O)CCc1cccs1)C2`, the figures for the Percent Effect in assay [1] and in assay [2] were 12% and -22%, respectively.
For `CCn1cnnc1CNC(=O)N1CCC(Cc2cccnc2)CC1`, in that order: -1.93% and 2.96%.
The corresponding values for `CCc1nccn1C1CCCN(C(=O)Cc2ccc(OC)c(F)c2)C1` (centres undefined) are -7.86% and 4.47%.
With `O=C(NCCN1CCc2ccccc2C1)c1scnc1Cl`, the Percent Effect in assay [1] is 1.6%; in assay [2] it was -3.31%.
For `CCSc1ccc(C(=O)Nc2c(C)nn(C(C)C)c2C)cn1`, in that order: -2.39% and -37.7%.
Consider `Cc1nc(Nc2ncccn2)cc(C2CCCN2CC(C)C)n1` (centres undefined), for which the Percent Effect in assay [1] is -0.75%; in assay [2] it was 13.5%.
Take `Cc1cc(C)c(CNC(=O)NCC2CCCO2)c(=O)[nH]1` (centres undefined): the Percent Effect in assay [1] is -3.97%; in assay [2] it was 24.8%.
Turning to `CCN(C)c1ncnc2c1CCN(C(=O)c1ccno1)CC2`, the figures for the Percent Effect in assay [1] and in assay [2] were 7.02% and -5.46%, respectively.
The corresponding values for `O=C(CCC1CCCO1)NS(=O)(=O)c1ccc(Cl)cc1` (centres undefined) are -1.43% and 21.6%.
`NC(=O)C1CCN(Cn2nc(-c3ccc(F)cc3)oc2=O)CC1`: the Percent Effect was 4.96% in assay [1] and -69.6% in assay [2].
The corresponding values for `Cn1ccc(C(=O)N2CCCC(Cc3cccc4ncccc34)C2)n1` (centres undefined) are -2.07% and -7.58%.
For `O=C(NCC1CC1)C1CN(C(=O)c2cccc(Cl)c2)CC12CCOCC2` (centres undefined), in that order: 11.9% and -14.2%.
In the case of `CNC(=O)C(C)(C)NC(=O)c1cc(OCC2CCC2)cc(C(=O)OC)c1`, the values for the Percent Effect in assay [1] and in assay [2] were 9.31% and 7.4%, respectively.
`Cc1ccccc1N1CC2(CCN(S(=O)(=O)c3cccs3)C2)CC1=O` (centres undefined): the Percent Effect is 0.41% in assay [1] and -0.82% in assay [2].
In the case of `CN(C)C(=O)CC1CC2(CCN(CC3CC3)CC2)c2cc(F)ccc21` (centres undefined), the values for the Percent Effect in assay [1] and in assay [2] were 2.15% and -3.11%, respectively.
For `CCN(CC)C(=O)CN(C)C1CCc2ccccc21` (centres undefined), in that order: -4.5% and 14.4%.
For `CC(C)c1nc(C2CCCN(C(=O)CCCn3cncn3)C2)no1` (centres undefined), the figures for the Percent Effect in assay [1] and in assay [2] were 9.5% and 9.71%, respectively.
Regarding `CCOc1cc(/C=C/c2ncc(C(=O)O)s2)ccc1O`, the Percent Effect in assay [1] was 0.568%; in assay [2], -21.4%.
